# KB-V1 cytotox = KB-V1 MDR subline cytotoxicity; KB-V1 MDR cells viability, CellTiter-Glo, 72 h; Potency, µM (titrated, usually from 46.1 µM), most hits filed as cytotoxic; hit rate 3.4% among 400,000; AID 1347076; also: nearly all actives have a fitted effect of over 60% in size
#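 Drug-selected KB-V1 cells, grown in DMEM lacking phenol red with 10% FBS, receive compound titrations; after three days at 37 degrees C, surviving cell ATP is quantified by CellTiter-Glo luminescence and responses normalized and curve-fitted.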
# A549 viability = kills or reduces viability of A549 cells in Nrf2 counter-screen; hit rate 0.16% among 390,000; Potency, µM (top dose mostly 46 µM), hits mostly inhibitors; AID 504648; A549 ARE-Fluc cells, CellTiter-Fluor viability, 18-24 h
#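 A549 ARE_Fluc cells in 5% FBS OPTI-MEM were exposed to compounds in concentration-response for 18-24 h at 37 deg C. Viability was read by CellTiter-Fluor fluorescence (Ex 405/Em 525) after 30 min, before the luciferase read.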
# PI4K2A inh = blocks human PI4K2A kinase activity. activity change, negative = inhibition, % at 76.9 µM. Q9BTU6. purified PI4K2A, ADP-Glo luminescence, 1 h; hits give low values. hit rate 0.13% among 420,000; in the data active = activity change below about -50%; inconclusive = mostly about -30% to -49%
# Target sequence (Q9BTU6 whole entry, looked up): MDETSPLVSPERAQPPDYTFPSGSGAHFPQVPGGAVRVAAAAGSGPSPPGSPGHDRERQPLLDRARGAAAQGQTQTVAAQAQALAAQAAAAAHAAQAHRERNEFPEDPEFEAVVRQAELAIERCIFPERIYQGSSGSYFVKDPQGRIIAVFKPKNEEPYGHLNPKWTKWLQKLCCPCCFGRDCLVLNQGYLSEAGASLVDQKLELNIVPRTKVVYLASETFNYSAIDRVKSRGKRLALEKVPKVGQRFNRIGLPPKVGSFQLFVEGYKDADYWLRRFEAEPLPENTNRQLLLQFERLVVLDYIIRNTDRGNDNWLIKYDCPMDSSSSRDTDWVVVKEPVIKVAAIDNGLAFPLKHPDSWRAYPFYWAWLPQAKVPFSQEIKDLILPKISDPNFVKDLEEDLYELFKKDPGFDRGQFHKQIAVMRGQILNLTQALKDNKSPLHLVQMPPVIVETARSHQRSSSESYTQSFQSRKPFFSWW
#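 Compounds are screened against recombinant PI4K2A using PI as substrate and ATP, the latter dispensed at 300 microM. Reactions run one hour at ambient temperature before ADP-Glo detection; full inhibition defined by wells lacking enzyme.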
# Giardia kill = Giardia lamblia killing | activity change, % at 7.66 µM, hits read low | hit rate 0.15% among 340,000 | Giardia lamblia trophozoite viability; in the data active = activity change below about -80%; inconclusive = between about -30% and that limit;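 also: parasites exposed to compound for two days anaerobically before the ATP read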
#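 Media and compound were dispensed first, then trophozoites at 100 cells/well; plates sat 48 hrs at 37 deg C without oxygen before ATP luminescence reagent was added and read after 15-30 min at room temperature.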
# Nrf2 inh = Nrf2 pathway inhibition; A549 ARE-Fluc reporter, luciferase luminescence, 18-24 h; hit rate 2.1% among 360,000; Potency, µM (top dose mostly 46 µM), actives largely listed as inhibitors; also: nearly all actives have a fitted effect of over 60% in size
#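 A549 ARE_Fluc cells, 5000/well, 5% FBS OPTI-MEM; compounds in dose-response, 18-24 h at 37 °C/5% CO2; CellTiter-Fluor viability read (Ex 405/Em 525), then BugLite luciferase luminescence = Nrf2 activity.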
# KB-3-1 tox = kills parental KB-3-1 adenocarcinoma cells | KB-3-1 viability, CellTiter-Glo ATP luminescence, 72 h | Potency, µM (top dose mostly 46.1 µM), actives largely listed as cytotoxic | hit rate 1.4% among 400,000; also: nearly all actives have a fitted effect of over 60% in size
#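 Luminescent ATP read-out (CellTiter-Glo) measures survival of drug-naive KB-3-1 cells after 72 h compound exposure at 37 °C. Titration series was screened from lowest to highest concentration, with DMSO vehicle plates as background controls.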
# A number is an active result; . = inactive; ? = inconclusive; / = not tested or not shown. Only some compounds are listed: those with a hit (about 5.7% of all), similar ones and a draw of the others. Unless noted, calls follow the shape of the dose curve; as a rule, active = well fitted curve in the direction sought with a large enough effect; inconclusive = small, poorly fitted or top-dose-only effect, or another doubt; inactive = no such curve, though single readings can be large; an effect the other way counts as inactive or inconclusive.
SMILES,KB-V1 cytotox,A549 viability,PI4K2A inh,Giardia kill,Nrf2 inh,KB-3-1 tox
COc1ccc(CCN2C(=O)CSC2=Nc2ccc(C(C)C)cc2)cc1OC,3.3µM,.,.,.,16µM,3.7µM
Cc1cccc(C(=O)N[C@H]2CC[C@@]34CCCN3C(=O)CCC[C@H]4[C@H]2C)c1,/,/,.,/,/,/
COc1cc(F)c(S(=O)(=O)N2CCCN(S(=O)(=O)c3cccc(NC(C)=O)c3)CC2)c(F)c1,/,.,/,/,16.4µM,/
O=C(N/N=C/c1cccs1)c1n[nH]c2c1CCC2,?,.,.,.,.,5.8µM
CCC(Oc1ccccc1)C(=O)Nc1nnc(C)s1 (stereo not drawn),.,.,.,.,.,.
Cc1ccc(NC(=O)N2CCCC2C(=O)Nc2ccc(-n3cnnn3)c(C)c2)cc1 (stereo not drawn),.,.,.,.,.,.
CCC(C)NC(=O)CSc1nnc(-c2ccc(C(C)(C)C)cc2)n1C (stereo not drawn),.,.,.,.,.,.
O=C(/C=C/c1ccc(O)cc1)c1ccc(NC2=C(N3CCCCC3)C(=O)c3ccccc3C2=O)cc1,?,?,?,.,15µM,2.1µM
Cn1c(Oc2ccc(Cl)cc2)c(C=O)c2ccccc21,?,.,.,.,?,21µM
COc1ccc(CCC(=O)Nc2cc([N+](=O)[O-])ccc2OC)cc1,21µM,.,.,.,.,.
COc1ccc(CCC(=O)Nc2c(-c3ccc(N(C)C)cc3)[nH][nH]c2=O)cc1,.,/,-64.2,/,/,?
CC/C=C\[C@H](O)[C@H](O)C1=C(C)C(=O)[C@]2(O1)C(=O)N[C@@](OC)(C(=O)c1ccccc1)[C@@H]2O,/,/,.,/,/,/
COC(=O)[C@]12CCCCC=C1N(Cc1ccc(OC)cc1)C(=O)[C@@H]2CC(=O)NCC12CC3CC(CC(C3)C1)C2,/,/,.,/,/,/
CCOc1ccccc1NC(=O)c1nc(SCc2ccccc2F)ncc1Cl,.,/,/,/,/,.
Cc1ccc(C(C)C)cc1NC(=O)Nc1ccc([N+](=O)[O-])cc1,.,?,.,.,21µM,?
CN(C)CC1CCC/C(=C\c2ccc(OC(=O)c3ccc(Cl)cc3)cc2)C1=O (stereo not drawn),21µM,?,.,.,?,?
CCCCCC(=O)NNC(=S)NC(=O)c1ccccc1[N+](=O)[O-],?,?,.,.,23µM,.
CN(C)c1oc(-c2ccco2)nc1S(=O)(=O)c1ccc(Br)cc1,4.6µM,.,.,.,.,.
Cc1cc2c(s1)c1cnn(Cc3ccc(OC(F)F)cc3)c(=O)c1n2C,/,.,/,/,.,/
CC(C)COc1ccc(C(=O)N(CC(=O)Nc2ccccc2C(F)(F)F)Cc2ccco2)cc1,?,?,.,.,18µM,.
C/C(=N\N=C(N)N)c1cc(Cl)ccc1Cl,.,?,.,.,16.4µM,.
Cc1cc(C)c(C)c(S(=O)(=O)N2CCN(C(=O)c3ccccc3OCc3c(C)noc3C)CC2)c1C,.,.,.,.,18µM,?
CN(C)c1ccc(/C=C/c2ccnc3ccccc23)cc1[N+](=O)[O-],?,/,/,/,/,.
Cn1c(SCC(=O)NCC2CCCO2)nc2scc(-c3ccccc3)c2c1=O (stereo not drawn),.,.,.,.,.,.
COc1ccc(N2CCN(CCCNC(=O)c3c(C)nn(-c4ccc(F)cc4)c3-n3cccc3)CC2)cc1,?,.,.,/,?,?
SMILES,KB-V1 cytotox,A549 viability,PI4K2A inh,Giardia kill,Nrf2 inh,KB-3-1 tox
CCOC(=O)[C@@]12CCC3=C1N(CCC3)C(=O)[C@H](CC(=O)NCc1cccs1)C2,/,/,.,/,/,/
C#CCOCCOCCOCCNc1nc(N2CCN(C(=O)[C@H]([C@@H](C)CC)n3cc(CCCCN)nn3)CC2)nc(N2CCN(C(=O)[C@H](Cc3ccc(O)cc3)n3cc(CCO)nn3)CC2)n1,/,/,.,/,/,/
Cc1cc(C(=O)N/N=C/c2c3ccccc3cc3ccccc23)n[nH]1,18.4µM,.,.,.,.,?
O=C(NCc1ccco1)c1ccc2c(c1)N(Cc1ccccc1)C(=O)CS2,5.8µM,.,.,.,23µM,.
CCOC(=O)C1=C(NC(=S)NC(=O)c2ccccc2)c2ccccc2CC1(C)CC (stereo not drawn),?,?,.,.,?,16.4µM
O=C(NCc1ccccc1)c1cc(=O)c2ccccc2o1,.,.,.,.,?,.
Cc1nn(-c2cc(N3CCCCC3)ccc2[N+](=O)[O-])c(=O)c2ccccc12,.,.,.,.,?,.
CCCOc1nccc2c1n(C)c(=O)n2C,/,/,.,/,/,/
Cc1ccc(NC(=O)COc2ccccc2C(N)=O)cc1S(=O)(=O)N1CCCCCC1,?,?,.,.,5.2µM,?
COc1ccccc1NS(=O)(=O)c1cc(NC(=O)c2ccccc2C)ccc1N1CCOCC1,8.2µM,.,.,.,.,.
Cc1ccc(-n2ncc3c2CCCC3NC(=O)c2ccoc2)cc1C (stereo not drawn),/,.,.,.,?,/
CCOc1ccc(/C=C/c2nc(C#N)c(N3CCC(C)CC3)o2)cc1,/,.,.,/,.,/
COC[C@H]1CCCN1c1ccc2c(c1)O[C@H](C)CCN(C1CC1)S2(=O)=O,/,/,.,/,/,/
CCOc1ccc2c(c1)C(C)=CC(C)(C)N2S(=O)(=O)c1ccc(F)cc1,?,.,.,.,.,7.3µM
Cc1cc(C(=O)COC(=O)c2ccc3c(c2)NC(=O)CS3)c(C)n1CC1CCCO1 (stereo not drawn),11.6µM,.,.,.,.,.
CCCCCn1c(CN2CCN(CCO)CC2)nc2c1c(=O)n(C)c(=O)n2C,.,.,.,.,.,.
O=C(O)c1ccc(-c2nc(-c3ccccc3)c(-c3ccccc3)[nH]2)cc1,?,.,.,.,.,.
CCCN1CNc2c(c(=O)[nH]c(=S)n2CCc2ccc(OCC)c(OCC)c2)C1,/,.,/,.,.,/
O=C(Nc1cccc(Cl)c1)N1CCSc2cc(Cl)ccc21,18µM,.,.,.,.,.
Clc1ccc(N=c2ssnc2Cl)cc1,21µM,?,.,.,?,21µM
CCOC(=O)N1CCC(NC(=O)c2ccc3c(c2)N=C(C)c2c(C)ccc(C)c2S3)CC1,5.2µM,.,.,.,.,2.1µM
CCOC(=O)c1c(NC(=O)c2nn(CC)cc2Br)c(C#N)nn1-c1ccccc1,16µM,.,.,.,?,.
Cc1cc(N/N=C/c2ccc([N+](=O)[O-])o2)nc2ccccc12,?,.,.,-82,?,.
CCCCOc1ccccc1C1CC(=O)Nc2ccc3ccccc3c21 (stereo not drawn),/,.,.,/,?,/
Cc1ccc(C(=O)O/N=C\c2ccc(N3CCCCC3)c([N+](=O)[O-])c2)cc1,7.3µM,.,.,.,.,?
CCOc1ccccc1N1CCN(C(=O)c2ccncc2)CC1,.,.,.,.,?,.
CCSc1nnc(NC(=O)C(C(F)(F)F)C(F)(F)F)s1,.,.,.,.,.,.
N#Cc1cnn2c1nc(N1CCCCC1)c1ccccc12,12µM,.,.,.,?,?
